Test results as given in PubChem BioAssay AID1159580 (chemical genetic matrix, 2015).
The campaign covered roughly 5,500 compounds. About 2,000 (36%) were called active. Roughly 18% stayed inconclusive and do not appear here. Rule as the data show it: active = normalized growth mostly below about 0.91 (no sharp cut-off); inconclusive = no clear call, values can overlap the other calls; inactive = mostly above about 0.92. This is one part of the list.

Test: chemical genetic growth profiling, strain panel (AID 1159580);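 also: tested at 20 µM; growth read once vehicle control cultures reached saturation at 30 °C; 1 = growth at the plate median or of vehicle wells; lower values mean less growth of the strain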
Details: growth OD
[1] = S. cerevisiae deletion strains, locus YDR150W, strain NUM1, stronger effect = lower value
[2] = S. cerevisiae deletion strains, locus YHR030C, strain SLT2, stronger effect = lower value
[3] = S. cerevisiae deletion strains, locus YMR307W, strain GAS1, stronger effect = lower value
[4] = S. cerevisiae deletion strains, locus YNL153C, strain GIM3, stronger effect = lower value
[5] = S. cerevisiae deletion strains, locus YNL322C, strain KRE1, stronger effect = lower value
[6] = S. cerevisiae deletion strains, locus YPL241C, strain CIN2, stronger effect = lower value

Measured: normalized growth

O=C1CC(Nc2ccccc2)C=C1Nc1ccccc1 (stereo unspecified)
inactive: S. cerevisiae deletion strains, locus YAL013W, strain DEP1, stronger effect = lower value 1.01 | S. cerevisiae deletion strains, locus YBR229C, strain ROT2, stronger effect = lower value 1.03 | S. cerevisiae deletion strains, locus YCL061C, strain MRC1, stronger effect = lower value 1.01 | S. cerevisiae deletion strains, locus YDL101C, strain DUN1, stronger effect = lower value 1.01 | S. cerevisiae deletion strains, locus YDL134C, strain PPH21, stronger effect = lower value 1.02 | [1] 1.02 | S. cerevisiae deletion strains, locus YEL061C, strain CIN8, stronger effect = lower value 1.01 | S. cerevisiae deletion strains, locus YGR078C, strain PAC10, stronger effect = lower value 1.01 | [2] 1.01 | S. cerevisiae deletion strains, locus YHR087W, strain rtc3, stronger effect = lower value 1.02 | S. cerevisiae deletion strains, locus YJR043C, strain POL32, stronger effect = lower value 1.01 | S. cerevisiae deletion strains, locus YJR075W, strain HOC1, stronger effect = lower value 1.03 | S. cerevisiae deletion strains, locus YKL190W, strain CNB1, stronger effect = lower value 1.02 | S. cerevisiae deletion strains, locus YLR039C, strain RIC1, stronger effect = lower value 0.977 | S. cerevisiae deletion strains, locus YLR058C, strain SHM2 (second series), stronger effect = lower value 1.03 | S. cerevisiae deletion strains, locus YLR085C, strain ARP6, stronger effect = lower value 0.968 | S. cerevisiae deletion strains, locus YLR262C, strain YPT6, stronger effect = lower value 1.02 | S. cerevisiae deletion strains, locus YML094W, strain GIM5, stronger effect = lower value 1.01 | S. cerevisiae deletion strains, locus YMR219W, strain ESC1, stronger effect = lower value 1.03 | S. cerevisiae deletion strains, locus YMR263W, strain SAP30, stronger effect = lower value 1 | [3] 1.02 | [4] 1 | S. cerevisiae deletion strains, locus YNL298W, strain CLA4 (second series), stronger effect = lower value 0.979 | [5] 1.01 | S. cerevisiae deletion strains, locus YNR030W, strain Alg12, stronger effect = lower value 1.01 | S. cerevisiae deletion strains, locus YPL055C, strain LGE1, stronger effect = lower value 1.09 | [6] 0.998 | S. cerevisiae deletion strains, locus YPR135W, strain CTF4, stronger effect = lower value 0.966 | S. cerevisiae strains, strain wild type, stronger effect = lower value 1.02

NC(=O)OCC(COC(N)=O)c1ccccc1
inactive: S. cerevisiae deletion strains, locus YAL040C, strain CLN3, stronger effect = lower value 1.03 | S. cerevisiae deletion strains, locus YCL061C, strain MRC1 (second series), stronger effect = lower value 1.01 | [1] 1 | S. cerevisiae deletion strains, locus YDR363W, strain ESC2, stronger effect = lower value 1 | S. cerevisiae deletion strains, locus YER002W, strain NOP16, stronger effect = lower value 0.999 | S. cerevisiae deletion strains, locus YGR229C, strain SMI1, stronger effect = lower value 0.991 | [2] 0.975 | S. cerevisiae deletion strains, locus YHR079C, strain IRE1, stronger effect = lower value 0.991 | S. cerevisiae deletion strains, locus YJL095W, strain BCK1, stronger effect = lower value 0.959 | S. cerevisiae deletion strains, locus YJR066W, strain TOR1, stronger effect = lower value 0.932 | S. cerevisiae deletion strains, locus YLR113W, strain HOG1, stronger effect = lower value 0.99 | [3] 0.985 | [4] 1.04 | S. cerevisiae deletion strains, locus YNL175C, strain NOP13, stronger effect = lower value 0.999 | S. cerevisiae deletion strains, locus YNL183C, strain NPR1, stronger effect = lower value 0.945 | S. cerevisiae deletion strains, locus YNL197C, strain WHI3, stronger effect = lower value 1 | S. cerevisiae deletion strains, locus YNL224C, strain SQS1, stronger effect = lower value 1.03 | [5] 1.02 | S. cerevisiae deletion strains, locus YOR083W, strain WHI5 (second series), stronger effect = lower value 1.02 | S. cerevisiae deletion strains, locus YOR231W, strain MKK1, stronger effect = lower value 0.976 | [6] 1.01 | S. cerevisiae deletion strains, locus YPL256C, strain CLN2, stronger effect = lower value 0.976
